Test results: article PMC4336329 (PLoS ONE, 2015)
Hit rate of the full screen: of about 310,000 compounds, about 14,000 (4.5%) showed an effect of 50% or more. Effects have a minus sign here. The list comes from a sample in which strong results are over-represented; it also holds similar structures and randomly drawn compounds.
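Note: peak tail current of the secondary pulse compared with the same well before compound.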

What follows are molecules tested against human ether-à-go-go-related gene (hERG) potassium channel (human, UniProt Q12809) (assay: primary screen, population patch clamp on CHO cells stably expressing hERG; higher = less effect of the substance).
human ether-à-go-go-related gene (hERG) potassium channel, sequence (Q12809 whole entry, looked up): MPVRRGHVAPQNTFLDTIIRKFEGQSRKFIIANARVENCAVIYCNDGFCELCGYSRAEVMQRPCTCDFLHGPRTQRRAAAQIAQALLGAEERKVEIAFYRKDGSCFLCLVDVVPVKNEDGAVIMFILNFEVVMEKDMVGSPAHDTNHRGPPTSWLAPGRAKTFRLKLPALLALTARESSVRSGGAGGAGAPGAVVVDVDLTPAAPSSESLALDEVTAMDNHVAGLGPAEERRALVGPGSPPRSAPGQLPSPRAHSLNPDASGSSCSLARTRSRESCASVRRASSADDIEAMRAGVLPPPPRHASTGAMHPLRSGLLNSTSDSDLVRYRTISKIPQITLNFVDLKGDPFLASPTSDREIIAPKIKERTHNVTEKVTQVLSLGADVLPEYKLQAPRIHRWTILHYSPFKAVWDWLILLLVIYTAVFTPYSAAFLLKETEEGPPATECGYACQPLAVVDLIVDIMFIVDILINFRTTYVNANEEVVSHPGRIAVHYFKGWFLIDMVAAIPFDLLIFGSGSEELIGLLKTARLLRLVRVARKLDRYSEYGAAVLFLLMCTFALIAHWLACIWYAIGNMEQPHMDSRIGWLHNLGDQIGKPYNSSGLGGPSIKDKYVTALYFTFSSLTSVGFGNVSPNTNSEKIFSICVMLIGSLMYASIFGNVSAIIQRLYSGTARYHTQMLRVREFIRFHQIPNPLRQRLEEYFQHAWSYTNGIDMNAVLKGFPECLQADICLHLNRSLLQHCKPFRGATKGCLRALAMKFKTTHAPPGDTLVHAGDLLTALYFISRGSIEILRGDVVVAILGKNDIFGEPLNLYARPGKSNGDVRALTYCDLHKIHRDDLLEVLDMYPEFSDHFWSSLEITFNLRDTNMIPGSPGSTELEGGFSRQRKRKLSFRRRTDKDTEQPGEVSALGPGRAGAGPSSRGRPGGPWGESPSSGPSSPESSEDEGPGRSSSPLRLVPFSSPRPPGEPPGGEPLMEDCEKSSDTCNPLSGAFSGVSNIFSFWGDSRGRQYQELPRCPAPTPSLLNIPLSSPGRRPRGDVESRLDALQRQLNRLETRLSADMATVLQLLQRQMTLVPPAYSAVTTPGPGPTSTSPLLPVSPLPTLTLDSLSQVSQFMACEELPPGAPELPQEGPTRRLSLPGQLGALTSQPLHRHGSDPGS
With `CC(C)CNc1nc(NC(C)(C)C)nc(Oc2ccc(=O)[nH]n2)n1` the “hERG current change (%, negative = inhibition) at 10uM” value was 9.66%. For `COc1ccc(/C=C/CN2CCN(Cc3ccc(F)cc3)C(CCO)C2)cc1` (stereo not shown), the “hERG current change (%, negative = inhibition) at 10uM” value was -58.5%. `Cc1ccc(C(=O)Nc2ccccc2N2CCOCC2)cc1S(=O)(=O)N1CCOCC1` was tested, and the “hERG current change (%, negative = inhibition) at 10uM” value was -55.3%. For `CN(C)C=O.O=C(OCC(=O)N1CCCc2ccccc21)C1CCN(S(=O)(=O)c2cccs2)CC1`, the “hERG current change (%, negative = inhibition) at 10uM” value was -71.1%. In the case of `O=C(Nc1ccnn1C1CCN(Cc2ccccc2F)CC1)C1CCCC1`, the “hERG current change (%, negative = inhibition) at 10uM” value is reported as -45.4%. In the case of `CC(C)CNC(=O)/C=C/C=C/CCCC/C=C/c1ccc2c(c1)OCO2`, the “hERG current change (%, negative = inhibition) at 10uM” value is reported as 20.7%. With `CN1C2CCC1CC(NC(=O)c1ccc([N+](=O)[O-])cc1)C2` (stereo not shown) the “hERG current change (%, negative = inhibition) at 10uM” value was 3.81%. For `CC(C)Oc1ccc(OCCCN2CCCCCC2)cc1.O=C(O)C(=O)O`, the “hERG current change (%, negative = inhibition) at 10uM” value was -54.8%. With `CC1(C)CC(=O)C(C=NC2CCCCC2)=C(O)C1` the “hERG current change (%, negative = inhibition) at 10uM” value was -10.2%. For `CCCCn1c(=O)[nH]c(=O)c2c1nc(COc1ccc(C#N)cc1)n2CCC`, the “hERG current change (%, negative = inhibition) at 10uM” value was -57.2%. `O=C(CCn1c(=S)oc2ccccc21)N1CCCCC1` was tested, and the “hERG current change (%, negative = inhibition) at 10uM” value was -7.1%. With `CNC(=O)CCCN1C(=O)c2ccccc2Sc2ncccc21` the “hERG current change (%, negative = inhibition) at 10uM” value was 23.9%. `COc1ccccc1CC(NC(C)=O)C(=O)NC1CCN(C(=O)Nc2ccccc2F)CC1` (stereo not shown) was tested, and the “hERG current change (%, negative = inhibition) at 10uM” value was 28.3%. `COc1ccc(OC)c(S(=O)(=O)Nc2cc3c(cc2N2CCCC2)n(C)c(=O)c(=O)n3C)c1` was tested, and the “hERG current change (%, negative = inhibition) at 10uM” value was -50.7%. `CCCn1c(=O)c(C(=O)NCc2ccccc2)c(O)c2ccccc21` was tested, and the “hERG current change (%, negative = inhibition) at 10uM” value was 7.64%. For `Cc1noc(C)c1C(=O)OCC(=O)c1cc(C)n(Cc2ccccc2Cl)c1C`, the “hERG current change (%, negative = inhibition) at 10uM” value was -7.65%. In the case of `COc1cc(CNC(=O)C2CC2)ccc1OCc1ccccc1`, the “hERG current change (%, negative = inhibition) at 10uM” value is reported as -11.8%. In the case of `CCOc1ccc(NC(=O)c2c(NC(=O)CN3CCN(C)CC3)sc3c2CCC3)cc1`, the “hERG current change (%, negative = inhibition) at 10uM” value is reported as -72.7%. In the case of `COC(=O)c1ccc(/C=C/C(=O)OCC(=O)Nc2ncc(Cl)cc2Cl)cc1`, the “hERG current change (%, negative = inhibition) at 10uM” value is reported as -19.9%. In the case of `Cn1c(Cn2c(=O)sc3ccccc32)nnc1SCc1ccc(F)cc1`, the “hERG current change (%, negative = inhibition) at 10uM” value is reported as -21.6%. `COc1ccc([C@H]2CC(=O)C=C(c3cc(C(F)(F)F)cc(C(F)(F)F)c3)C2)cc1` was tested, and the “hERG current change (%, negative = inhibition) at 10uM” value was 4.42%. In the case of `Cc1ccc(/C=N/N2CCN(C3c4ccccc4-c4ccccc43)CC2)s1`, the “hERG current change (%, negative = inhibition) at 10uM” value is reported as 0.486%. In the case of `Cc1ccc(C)c(NC(=O)CN(C)C(=O)c2cccc(S(=O)(=O)N3CCN(Cc4ccccc4)CC3)c2)c1`, the “hERG current change (%, negative = inhibition) at 10uM” value is reported as 9.47%. In the case of `CCc1cccc(C)c1NC(=S)NCC(c1cccnc1)N(C)C` (stereo not shown), the “hERG current change (%, negative = inhibition) at 10uM” value is reported as 5.1%. `Cc1ccc(OCC(O)CN2CCOCC2)cc1` (stereo not shown) was tested, and the “hERG current change (%, negative = inhibition) at 10uM” value was 8.2%. `CCN1CCN(c2ccc(S(=O)(=O)N3CCCCC3)cc2NC(=O)COc2ccc(Cl)c(C)c2)CC1` was tested, and the “hERG current change (%, negative = inhibition) at 10uM” value was -34.5%. For `CN(Cc1ccccc1)Cc1nc2c(c(=O)n(C)c(=O)n2C)n1CCc1ccccc1`, the “hERG current change (%, negative = inhibition) at 10uM” value was -48.3%. In the case of `Cc1ccc(S(=O)(=O)Nc2ccc3c(c2)nc(CCN2CCCC2)n3C)cc1`, the “hERG current change (%, negative = inhibition) at 10uM” value is reported as -42.5%. In the case of `O=C(Nc1ccc2c(c1)OCO2)c1cc(-c2cccc(O)c2)on1`, the “hERG current change (%, negative = inhibition) at 10uM” value is reported as -63.1%. In the case of `COc1cc2c(cc1NC(=O)c1cccc([N+](=O)[O-])c1)oc1ccccc12`, the “hERG current change (%, negative = inhibition) at 10uM” value is reported as 1.9%. With `CCn1c(NCc2ccc(OC)cc2)nc2ccccc21` the “hERG current change (%, negative = inhibition) at 10uM” value was -21.7%. With `Cc1ccc(C(CNS(=O)(=O)c2ccc(Cl)cc2)N2CCN(C)CC2)cc1` (stereo not shown) the “hERG current change (%, negative = inhibition) at 10uM” value was -72.8%. With `O=C(NCc1ccco1)C1CCN(C(=O)c2cc3sccc3n2Cc2ccc(Cl)cc2)CC1` the “hERG current change (%, negative = inhibition) at 10uM” value was -64.8%. `CN1CCN(C(=O)/C(=C/c2ccccc2Cl)NC(=O)c2ccccc2)CC1` was tested, and the “hERG current change (%, negative = inhibition) at 10uM” value was -10.8%. With `COc1cc2c(cc1OC)C(C)N(CCN1C(=O)c3ccccc3C1=O)CC2` (stereo not shown) the “hERG current change (%, negative = inhibition) at 10uM” value was 17.5%. In the case of `Br.Cn1c(=N)n(CC(=O)c2cccs2)c2ccccc21`, the “hERG current change (%, negative = inhibition) at 10uM” value is reported as -0.146%. `O=C(c1cc2cc([N+](=O)[O-])ccc2oc1=O)N1CCN(C2CCCCC2)CC1` was tested, and the “hERG current change (%, negative = inhibition) at 10uM” value was -72.5%. For `Cc1noc(C)c1CSCC(=O)Nc1cc(Cl)ccc1N1CCCCC1`, the “hERG current change (%, negative = inhibition) at 10uM” value was 1.96%. For `Cc1cc(C)n2nc(NCc3cccc(Br)c3)nc2n1`, the “hERG current change (%, negative = inhibition) at 10uM” value was -70%. In the case of `Cc1nn(CC(=O)NCCCN2CCN(C)CC2)c(=O)c2cc(-c3ccccc3)nn12`, the “hERG current change (%, negative = inhibition) at 10uM” value is reported as 0.586%. In the case of `CCn1c(O)c(N=NC(=O)CNC(=O)/C=C/c2ccco2)c2ccccc21`, the “hERG current change (%, negative = inhibition) at 10uM” value is reported as 0.357%. `CC(C)C[C@H]1CN=C(Nc2ccccc2)N1CC1CCCC1` was tested, and the “hERG current change (%, negative = inhibition) at 10uM” value was -24%. In the case of `CCc1ccc(-c2nc(C(N)=O)c3[nH]c(=O)n(-c4ccccc4OC)c3n2)cc1`, the “hERG current change (%, negative = inhibition) at 10uM” value is reported as -0.102%. With `Fc1cccc(C2CCCCN2Cc2nc(C3CC3)no2)c1` (stereo not shown) the “hERG current change (%, negative = inhibition) at 10uM” value was 13.3%. In the case of `Cc1nnc2c(N3CCN(C(=O)c4ccco4)CC3)nc3ccccc3n12`, the “hERG current change (%, negative = inhibition) at 10uM” value is reported as -33.1%. `c1ccc2c(CN3CCOCC3)c[nH]c2c1` was tested, and the “hERG current change (%, negative = inhibition) at 10uM” value was 15.1%. With `CCCn1ncc2c(Nc3ccc(C)c(C)c3)ncnc21` the “hERG current change (%, negative = inhibition) at 10uM” value was -25.2%. For `CCOC(=O)C1CCCN(S(=O)(=O)c2ccc3c4c2CC(=O)N4CC(C)S3)C1` (stereo not shown), the “hERG current change (%, negative = inhibition) at 10uM” value was -0.356%. `CCC1(C)Cc2ccccc2-c2nc(NCCO)n(-c3ccc(C)cc3)c(=O)c21` (stereo not shown) was tested, and the “hERG current change (%, negative = inhibition) at 10uM” value was -25.1%. In the case of `CCOc1ccc(NC(=O)c2ccc3c(=O)n4c(nc3c2)CCCCC4)cc1`, the “hERG current change (%, negative = inhibition) at 10uM” value is reported as 19.5%. `O=C(CSc1nnc2c(Cl)cc(Cl)cn12)N1CCN(c2ccc(F)cc2)CC1` was tested, and the “hERG current change (%, negative = inhibition) at 10uM” value was -51.5%. In the case of `Cc1ccc(S(=O)(=O)NCC(=O)OCC(=O)Nc2cccc(S(=O)(=O)NC3=NCCCCC3)c2)cc1C`, the “hERG current change (%, negative = inhibition) at 10uM” value is reported as -1.1%. With `Cl.O=C(c1ccco1)N1CCN(C/C=C/c2ccccc2)CC1` the “hERG current change (%, negative = inhibition) at 10uM” value was -38%. With `CCC(=O)Nc1cc(-c2nn(C)c(=O)c3ccccc23)ccc1OC` the “hERG current change (%, negative = inhibition) at 10uM” value was -11.4%. In the case of `O=c1c2ccccc2nc2n1CCCCC2`, the “hERG current change (%, negative = inhibition) at 10uM” value is reported as -4.17%. For `Cc1nc(NCc2ccco2)c2oc3ccccc3c2n1`, the “hERG current change (%, negative = inhibition) at 10uM” value was -29.8%. `O=C(OCc1ccccc1F)c1ccc2c(c1)OCCO2` was tested, and the “hERG current change (%, negative = inhibition) at 10uM” value was 7.26%. In the case of `CN1CCN(c2ccc(Cl)cc2NC(=O)c2cccc(S(=O)(=O)N(C)C)c2)CC1`, the “hERG current change (%, negative = inhibition) at 10uM” value is reported as -36.9%. In the case of `Cc1c(C(=O)Nc2ccccc2)sc2nc(-c3ccccc3)cn12`, the “hERG current change (%, negative = inhibition) at 10uM” value is reported as -4.89%. For `CCCCN1C(=O)c2ccc(C(=O)Nc3cccc(C)c3C)cc2C1=O`, the “hERG current change (%, negative = inhibition) at 10uM” value was 17.2%. With `O=C1C=C(/C=C/c2ccccc2)C[C@@H](c2ccc3c(c2)OCO3)C1` the “hERG current change (%, negative = inhibition) at 10uM” value was 20%. With `C/C=C/c1ccc(OCCn2nnc3ccccc32)c(OC)c1` the “hERG current change (%, negative = inhibition) at 10uM” value was -2.9%. For `CCN1CCN(CCNC(=O)c2ccc(/C=C3/Sc4ccccc4N(Cc4cccc(C)c4)C3=O)cc2)CC1`, the “hERG current change (%, negative = inhibition) at 10uM” value was -22%. `O=C(c1cccnc1)N1N=C(c2cccs2)CC1c1ccc(F)cc1` (stereo not shown) was tested, and the “hERG current change (%, negative = inhibition) at 10uM” value was -34.7%.
